{"source": "the supplement of paper PMC8728848", "binders": {"B1": {"name": "CPA (Cicer arietinum) (protein)", "chain": "MAFSYLNLVLVTLTTLFFLQTTKVKSQKSVSFHITNFTISRPSITLQGTAEFLPNVLLLNDIEHPVFVVGRALYSKPITLWNNKTGKVASFVTSFTFDVQDLKKTVPGHGLVFFLAPSGSEIPFSSDGGNLGVVDGKNAFNRFVGVEFDNFVNSWDPKYSHVGINVNSLISTKTVKWNRVSGELVKVSIVYDSVSTTLTVIVTYKNGQISILSQLVDLKAVLPDTVNIGFSASTTLVSPRQLHNIHSWSFTSTFET"}}, "experiment_in_all_cases": "glycan array binding signal (z-score within array); higher = stronger binding", "details_in_all_cases": "glycan notation: IUPAC condensed, linker removed", "key": {"[1]": {"biological_target": "Fuc(a1-2)Gal(b1-3)GalNAc", "in_short": "(§1)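 From the Consortium for Functional Glycomics database, 3228 arrays were curated, keeping only those whose protein sequence was available. Binding is given as a within-array Z-score averaged across arrays sharing a protein sequence and across linkers. Negative Z-scores can be read as non-binding.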"}, "[2]": {"biological_target": "Fuc(a1-2)Gal(b1-3)GlcNAc(b1-2)Man(a1-3)[Fuc(a1-2)Gal(b1-3)GlcNAc(b1-2)Man(a1-6)]Man(b1-4)GlcNAc(b1-4)GlcNAc", "in_short": "as §1"}, "[3]": {"biological_target": "Fuc(a1-2)Gal(b1-3)[Fuc(a1-4)]GlcNAc(b1-3)[Gal(b1-4)GlcNAc(b1-6)]Gal(b1-4)Glc", "in_short": "as §1"}, "[4]": {"biological_target": "Fuc(a1-2)Gal(b1-4)GlcNAc(b1-2)Man(a1-3)[Fuc(a1-2)Gal(b1-4)GlcNAc(b1-2)Man(a1-6)]Man(b1-4)GlcNAc(b1-4)[Fuc(a1-6)]GlcNAc", "in_short": "as §1"}, "[5]": {"biological_target": "Fuc(a1-2)Gal(b1-4)GlcNAc(b1-3)Gal(b1-4)GlcNAc(b1-2)Man(a1-3)[Fuc(a1-2)Gal(b1-4)GlcNAc(b1-3)Gal(b1-4)GlcNAc(b1-2)Man(a1-6)]Man(b1-4)GlcNAc(b1-4)GlcNAc", "in_short": "as §1"}, "[6]": {"biological_target": "Fuc(a1-2)Gal(b1-4)[Fuc(a1-3)]GlcNAc(b1-3)Gal(b1-4)[Fuc(a1-3)]GlcNAc", "in_short": "as §1"}, "[7]": {"biological_target": "Fuc(a1-2)[Gal(a1-3)]Gal(b1-3)GlcNAc(b1-2)Man(a1-3)[Fuc(a1-2)[Gal(a1-3)]Gal(b1-3)GlcNAc(b1-2)Man(a1-6)]Man(b1-4)GlcNAc(b1-4)[Fuc(a1-6)]GlcNAc", "in_short": "as §1"}, "[8]": {"biological_target": "Fuc(a1-2)[Gal(a1-3)]Gal(b1-4)GlcNAc(b1-2)Man(a1-3)[Fuc(a1-2)[Gal(a1-3)]Gal(b1-4)GlcNAc(b1-2)Man(a1-6)]Man(b1-4)GlcNAc(b1-4)GlcNAc", "in_short": "as §1"}, "[9]": {"biological_target": "Fuc(a1-2)[GalNAc(a1-3)]Gal(b1-3)GlcNAc(b1-3)GalNAc", "in_short": "as §1"}, "[10]": {"biological_target": "Fuc(a1-2)[GalNAc(a1-3)]Gal(b1-4)GlcNAc(b1-2)Man(a1-3)[Fuc(a1-2)[GalNAc(a1-3)]Gal(b1-4)GlcNAc(b1-2)Man(a1-6)]Man(b1-4)GlcNAc(b1-4)[Fuc(a1-6)]GlcNAc", "in_short": "as §1"}, "[11]": {"biological_target": "Fuc(a1-2)[GalNAc(a1-4)]Gal(b1-4)GlcNAc", "in_short": "as §1"}, "[12]": {"biological_target": "Fuc(a1-3)GlcNAc", "in_short": "as §1"}, "[13]": {"biological_target": "Gal(a1-2)Gal", "in_short": "as §1"}, "[14]": {"biological_target": "Gal(a1-3)Gal(b1-3)GlcNAc", "in_short": "as §1"}, "[15]": {"biological_target": "Gal(a1-3)Gal(b1-3)GlcNAc(b1-2)Man", "in_short": "as §1"}, "[16]": {"biological_target": "Gal(a1-3)Gal(b1-3)GlcNAc(b1-6)GalNAc", "in_short": "as §1"}, "[17]": {"biological_target": "Gal(a1-3)Gal(b1-4)Glc", "in_short": "as §1"}, "[18]": {"biological_target": "Gal(a1-3)Gal(b1-4)GlcNAc(b1-6)GalNAc", "in_short": "as §1"}, "[19]": {"biological_target": "Gal(a1-3)GalNAc", "in_short": "as §1"}, "[20]": {"biological_target": "Gal(b1-3)GalNAc(a1-3)[Fuc(a1-2)]Gal(b1-4)Glc", "in_short": "as §1"}, "[21]": {"biological_target": "Gal(b1-3)GlcNAc(b1-3)Gal(b1-4)GlcNAc(b1-3)Gal(b1-4)GlcNAc(b1-2)[Gal(b1-3)GlcNAc(b1-3)Gal(b1-4)GlcNAc(b1-3)Gal(b1-4)GlcNAc(b1-6)]Man(a1-6)[Gal(b1-3)GlcNAc(b1-3)Gal(b1-4)GlcNAc(b1-3)Gal(b1-4)GlcNAc(b1-2)Man(a1-3)]Man(b1-4)GlcNAc(b1-4)[Fuc(a1-6)]GlcNAc", "in_short": "as §1"}, "[22]": {"biological_target": "Gal(b1-4)GalNAc(a1-3)[Fuc(a1-2)]Gal(b1-4)GlcNAc", "in_short": "as §1"}, "[23]": {"biological_target": "Gal(b1-4)GlcNAc(b1-2)Man(a1-6)[Man(a1-3)]Man(b1-4)GlcNAc(b1-4)GlcNAc", "in_short": "as §1"}, "[24]": {"biological_target": "Gal(b1-4)GlcNAc(b1-3)Gal(b1-4)GlcNAc(b1-3)Gal(b1-4)GlcNAc(b1-2)Man(a1-3)[Gal(b1-4)GlcNAc(b1-3)Gal(b1-4)GlcNAc(b1-3)Gal(b1-4)GlcNAc(b1-2)Man(a1-6)]Man(b1-4)GlcNAc(b1-4)GlcNAc", "in_short": "as §1"}, "[25]": {"biological_target": "Gal(b1-4)GlcNAc(b1-3)Gal(b1-4)GlcNAc(b1-3)Gal(b1-4)GlcNAc(b1-3)Gal(b1-4)GlcNAc(b1-2)Man(a1-3)[Gal(b1-4)GlcNAc(b1-3)Gal(b1-4)GlcNAc(b1-3)Gal(b1-4)GlcNAc(b1-3)Gal(b1-4)GlcNAc(b1-2)Man(a1-6)]Man(b1-4)GlcNAc(b1-4)[Fuc(a1-6)]GlcNAc", "in_short": "as §1"}, "[26]": {"biological_target": "Gal(b1-4)GlcNAc(b1-3)Gal(b1-4)GlcNAc(b1-3)Gal(b1-4)GlcNAc(b1-3)Gal(b1-4)GlcNAc(b1-3)Gal(b1-4)GlcNAc(b1-3)Gal(b1-4)GlcNAc(b1-2)Man(a1-3)[Gal(b1-4)GlcNAc(b1-3)Gal(b1-4)GlcNAc(b1-3)Gal(b1-4)GlcNAc(b1-3)Gal(b1-4)GlcNAc(b1-3)Gal(b1-4)GlcNAc(b1-3)Gal(b1-4)GlcNAc(b1-2)Man(a1-6)]Man(b1-4)GlcNAc(b1-4)GlcNAc", "in_short": "as §1"}, "[27]": {"biological_target": "Gal(b1-4)GlcNAc(b1-3)Gal(b1-4)GlcNAc(b1-3)GalNAc", "in_short": "as §1"}, "[28]": {"biological_target": "Gal(b1-4)GlcNAc(b1-3)GalNAc", "in_short": "as §1"}, "[29]": {"biological_target": "Gal(b1-4)GlcNAc(b1-6)[Gal(b1-4)GlcNAc(b1-3)]GalNAc", "in_short": "as §1"}, "[30]": {"biological_target": "Gal(b1-4)GlcNAc6P", "in_short": "as §1"}}, "note": "The entries come from a sample that favours the strongest signals as a whole."}
{"binder": "B1", "values": [{"measurement": "glycan array binding signal (z-score)", "setting": "[1]", "value": -0.424}, {"measurement": "glycan array binding signal (z-score)", "setting": "[2]", "value": 3.79}, {"measurement": "glycan array binding signal (z-score)", "setting": "[3]", "value": -0.072}, {"measurement": "glycan array binding signal (z-score)", "setting": "[4]", "value": 0.297}, {"measurement": "glycan array binding signal (z-score)", "setting": "[5]", "value": 0.012}, {"measurement": "glycan array binding signal (z-score)", "setting": "[6]", "value": -0.681}, {"measurement": "glycan array binding signal (z-score)", "setting": "[7]", "value": -0.184}, {"measurement": "glycan array binding signal (z-score)", "setting": "[8]", "value": 0.562}, {"measurement": "glycan array binding signal (z-score)", "setting": "[9]", "value": 3.66}, {"measurement": "glycan array binding signal (z-score)", "setting": "[10]", "value": 0.023}, {"measurement": "glycan array binding signal (z-score)", "setting": "[11]", "value": 1.3}, {"measurement": "glycan array binding signal (z-score)", "setting": "[12]", "value": -0.573}, {"measurement": "glycan array binding signal (z-score)", "setting": "[13]", "value": -0.045}, {"measurement": "glycan array binding signal (z-score)", "setting": "[14]", "value": 0.134}, {"measurement": "glycan array binding signal (z-score)", "setting": "[15]", "value": -0.562}, {"measurement": "glycan array binding signal (z-score)", "setting": "[16]", "value": -0.42}, {"measurement": "glycan array binding signal (z-score)", "setting": "[17]", "value": 0.092}, {"measurement": "glycan array binding signal (z-score)", "setting": "[18]", "value": -0.23}, {"measurement": "glycan array binding signal (z-score)", "setting": "[19]", "value": -0.121}, {"measurement": "glycan array binding signal (z-score)", "setting": "[20]", "value": -0.568}, {"measurement": "glycan array binding signal (z-score)", "setting": "[21]", "value": 3.59}, {"measurement": "glycan array binding signal (z-score)", "setting": "[22]", "value": -0.399}, {"measurement": "glycan array binding signal (z-score)", "setting": "[23]", "value": -0.041}, {"measurement": "glycan array binding signal (z-score)", "setting": "[24]", "value": 4.32}, {"measurement": "glycan array binding signal (z-score)", "setting": "[25]", "value": 0.005}, {"measurement": "glycan array binding signal (z-score)", "setting": "[26]", "value": 3.7}, {"measurement": "glycan array binding signal (z-score)", "setting": "[27]", "value": 3.36}, {"measurement": "glycan array binding signal (z-score)", "setting": "[28]", "value": -0.24}, {"measurement": "glycan array binding signal (z-score)", "setting": "[29]", "value": 3.6}, {"measurement": "glycan array binding signal (z-score)", "setting": "[30]", "value": 5.14}]}
